# Shown are actives, neighbours in structure and some others; about 6.7% of the full set was active somewhere.
# SW480 rereplic = A quantitative high throughput screen for small molecules that induce DNA re-replication in SW480 colon adenocarcinoma cells. actives 1.8% (n = 340,000). Potency, µM (highest dose often 46.1 µM), inactives show at the top dose re-replication activation, hits mostly activators. SW480 DNA re-replication, Hoechst DNA content imaging, 48 h. AID 624297, 2012; also: % of control where 0% means no effect; nearly all actives have a fitted effect of over 55% in size
#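 Cells (250 per well) received 23 nL compound or DMSO by pin tool and were kept 48 hr at 37 C, 5% CO2. Nuclei were then stained with Hoechst for 40 min and scanned for DNA content.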
# KB-V1 MDR tox = qHTS assay for MDR1-selective chemotherapeutics: Primary screen using the drug-selected MDR subline cells KB-V1; KB-V1 MDR cells viability, CellTiter-Glo, 72 h; Potency, µM (highest dose often 46.1 µM), most hits filed as cytotoxic; actives 3.4% (n = 400,000); AID 1347076, 2019; also: % is scaled to controls: 0 for no effect and ±100 for the full control effect; nearly all actives have a fitted effect of over 60% in size
#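 qHTS viability screen in drug-selected KB-V1 MDR cells: 72 h compound treatment at 37 degrees C, ATP luminescence end point.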
# KB-3-1 tox = qHTS assay for MDR1-selective chemotherapeutics: Primary screen using the parental adenocarcinoma cell KB-3-1. KB-3-1 viability, CellTiter-Glo ATP luminescence, 72 h. actives 1.4% (n = 400,000). Potency, µM (doses to about 46.1 µM), hits mostly cytotoxic. AID 1347075, 2019; also: % is scaled to controls: 0 for no effect and ±100 for the full control effect; nearly all actives have a fitted effect of over 60% in size
#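 KB-3-1 parental drug-naive adenocarcinoma cells in DMEM/10% FBS, incubated 72 h at 37 C with pin-transferred compounds across a concentration series. Viability by CellTiter-Glo luminescence; concentration-response curves fitted after normalization.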
# MCF10A rereplic = A quantitative high throughput screen for small molecules that induce DNA re-replication in MCF 10a normal breast cells; actives 2.9% (n = 350,000); AID 624296, 2012; Potency, µM (top dose mostly 46.1 µM), inactives show top-dose activity, positive = re-replication, hits mostly activators; MCF 10A DNA re-replication, Hoechst nuclear intensity, 48 h; also: % of control where 0% means no effect; nearly all actives have a fitted effect of over 50% in size
# PINK1 expr mod = A Quantitative High throughput Screen to Identify Chemical Modulators of PINK1 Expression. PINK1 immunofluorescence, high-content cytometry, 24 h. actives 0.2% (n = 410,000). AID 624263, 2012. Potency, µM (series often up to 76.6 µM), for inactives: top-dose activation (PINK1 increase), hits mostly activators; active = well fitted activation curve with a large enough effect; inconclusive = small, poorly fitted or top-dose-only effect; cell line not stated here; also: % of control where 0% means no effect; nearly all actives have a fitted effect of over 65% in size
#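 Decision-based qHTS: stable cells, 24 h exposure to five compound concentrations, CCCP as control. Fixed cells stained for PINK1 plus nuclear, mitochondrial and cell markers, cytometer read.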
# Active calls of the source: *; i = inactive; ? = inconclusive; · = no result shown; [ ] = dose if it differs, or a comment. Unless noted, calls follow the shape of the dose curve; as a rule, active = well fitted curve in the direction sought with a large enough effect; inconclusive = small, poorly fitted or top-dose-only effect, or another doubt; inactive = no such curve, though single readings can be large; an effect the other way counts as inactive or inconclusive. Potency is read from the fitted curve at half-maximal effect.
SMILES,SW480 rereplic,KB-V1 MDR tox,KB-3-1 tox,MCF10A rereplic,PINK1 expr mod
CCCOC(=O)C(C)n1c(-c2ccccc2)nc2ccccc2c1=O (stereo not drawn),-1.0%,?,i,0.6%,8.91µM*
Cc1cc(C)c(C#N)c(Oc2ccc(O)cc2)n1,0.0%,i,i,6.6%,2.8%
CCN1/C(=C2\SC(=S)N(Cc3ccccc3)C2=O)Sc2ccccc21,-42.2%,i,i,-2.0%,?
CCN(c1ccc(N=Cc2c(O)n(Cc3ccc(OC)cc3)c(=O)c3ccccc23)cc1)C(C)C,?,i,i,7.31µM*,2.2%
Cc1cc(NS(=O)(=O)c2ccc3c(c2)CCC(=O)N3)ccc1F,·,i,i,·,·
CCOc1ccc(-n2c(-c3ccc(Br)cc3)cc3c2CC(C)(C)CC3=O)cc1,·,i,i,·,2.3%
S=C(NCc1ccc2[nH]c3c(c2c1)CCCC3)Nc1ccccc1Cl,5.4%,?,?,3.66µM*,18.5%
Cc1ccc(C)c(NCC(=O)c2ccc(Cl)cc2)c1,?,i,i,23.1µM*,13.5%
CCOC(=O)N1CCC(NC(=O)C2CCCN(C(=O)c3cc4sccc4n3C)C2)CC1 (stereo not drawn),-4.4%,?,i,-11.4%,-0.4%
COc1cc2ncnc(NCc3ccc(C)o3)c2cc1OC,-8.9%,i,i,-2.4%,2.2%
NC(=Nc1ccccc1)N(c1ccccc1)c1ccccc1,?,i,i,11.6µM*,2.3%
CCC1C(=O)NCCN1Cc1ccc2c(c1)CN(Cc1cc(OC)c3c(c1)OCO3)CCO2 (stereo not drawn),·,·,·,·,-0.8%
COc1cc2nc(N(C)C)c(CNCc3cccc4ccccc34)cc2c(OC)c1OC,·,·,·,·,-0.5%
CN(C)c1ccc(C(=S)Nc2ccccc2)cc1,?,i,i,2.7%,-0.2%
CCCCN1C(=O)c2[nH]nc(-c3ccccc3O)c2C1c1ccc(C(C)(C)C)cc1 (stereo not drawn),·,?,?,·,1.9%
CCn1c2ccccc2c2nc3cc(OC)c(OC)cc3nc21,18.4µM*,2.06µM*,?,2.91µM*,0.0%
Cc1ccc([C@H]2C[C@H](O)[C@@H](n3cc(C4CC4)nn3)CN2CC2CCCCC2)cc1,·,i,i,·,1.7%
O=C(NC1CCCCCC1)c1cc(S(=O)(=O)N2CCCCC2)ccc1N1CCOCC1,-14.8%,i,i,0.2%,1.2%
CCOC(=O)CNC(=O)CSc1cn(CC(=O)N2CCCCCC2)c2ccccc12,·,·,·,·,0.8%
O=C(c1c(O)c2ccccc2oc1=O)C1CCCCC1,7.0%,14.6µM*,?,?,3.6%[38.3 µM]
CCN1CCN(Cc2coc3ccc(C)cc3c2=O)CC1,-7.0%,i,i,?,-10.2%[38.3 µM]
CC(C)N(C(=S)Nc1cc(S(=O)(=O)N2CCOCC2)ccc1Cl)c1ccccc1,-6.1%,i,i,-3.2%,1.1%
C/C(=N\Nc1ccc(C(=O)O)cc1)c1ccc2c(c1)Nc1ccccc1S2,8.2µM*,i,i,16.4µM*,3.0%
Cc1c(C(=O)OCCOc2ccccc2)[nH]c2c1C(=O)CC(c1ccccc1)C2 (stereo not drawn),·,·,·,·,2.8%
CCOC(=O)C1=C(c2ccccc2)NC(=S)NC1C (stereo not drawn),-2.3%,i,i,6.0%,0.7%
SMILES,SW480 rereplic,KB-V1 MDR tox,KB-3-1 tox,MCF10A rereplic,PINK1 expr mod
CCCCNC(=S)NCc1ccc2[nH]c3c(c2c1)CCCC3,-15.8%,20.6µM*,i,4.3%,?
O=C(NCc1cc(Cl)cc(Cl)c1)c1csc([C@@H]2O[C@H](CO)[C@H](O)[C@H](O)[C@H]2O)n1,·,i,i,·,1.3%
CCN1CCN(C(=O)Cn2ncc3c4ccccc4n(Cc4ccccc4F)c3c2=O)CC1,·,i,i,·,0.6%
Cc1ccc(NC(=O)Cn2c(=O)c3ccc(Cl)cc3n3nncc23)cc1,·,i,i,·,0.4%
CCOC(=O)c1c(C)[nH]c(C=O)c1Cc1cccc(Cl)c1,10.3%,14.6µM*,18.4µM*,26.9%,2.7%
COCCNC(=O)CCCn1c(SCC(=O)c2ccc(F)cc2)nc2c(sc3ccccc32)c1=O,·,·,·,·,-0.4%
CC(C)C(C)(C#N)NC(=O)CSc1ncnc2sc(-c3ccccc3)cc12 (stereo not drawn),-1.0%,23.1µM*,i,13.7%,·
Cc1[nH]n(-c2ccccc2)c(=O)c1/C=N/NC(=O)COc1ccccc1[N+](=O)[O-],13µM*,?,?,?,1.6%
COc1ccc(-c2c(C#N)c(N)nc3sc(C(=O)c4ccccc4)c(N)c23)cc1,-2.5%,4.11µM*,i,?,-1.0%
CCN1CCc2c(sc(NC(=O)c3ccc(S(=O)(=O)N(CCOC)CCOC)cc3)c2C(N)=O)C1,·,i,i,·,-4.7%
Cn1c(N)c(C(=O)COC(=O)c2ccc(Cl)c(S(=O)(=O)N3CCCCC3)c2)c(=O)n(C)c1=O,22.1%,20.6µM*,i,?,2.0%
Cc1[nH]nc(C(F)(F)F)c1N=NN1CCOCC1,?,?,?,3.66µM*,-1.2%
Cc1ncc2c(c1CNC(=O)c1ccc3c(c1)OCO3)CCN(C(=O)c1cn3ccccc3n1)C2,·,·,·,·,0.1%
Cc1cc(C(=O)CSc2n[nH]c(N)n2)c(C)n1-c1ccc(F)cc1,-2.4%,16.4µM*,?,6.4%,14.8%[38.3 µM]
COc1cccc(N2CCN(C(=O)c3ccc(CS(=O)c4ccc(Cl)cc4)o3)CC2)c1 (stereo not drawn),?,?,8.2µM*,?,0.6%
CC(C)CN1CCC2(CC1)CCN(C(=O)c1csnn1)CC2,·,·,·,·,-0.2%
COc1cc(C(O)c2nc(-c3ccccc3OC)cs2)ccc1F (stereo not drawn),·,i,i,·,5.6%
O=C1c2cccc3c([N+](=O)[O-])ccc(c23)C(=O)N1O,?,i,i,20.6µM*,15.1%
COc1cccc(NC(=O)C2CCC(CNS(=O)(=O)c3cccs3)CC2)c1 (stereo not drawn),20.6µM*,i,?,?,-4.9%
CCC(C)NC(=O)c1ccccc1NC(=O)c1ccc(CSc2ccccc2)cc1 (stereo not drawn),4.1%,11.6µM*,i,?,11.1%
Nc1cccc([N+](=O)[O-])c1,-14.7%,?,i,2.9%,-0.3%

# Compound activity as filed in PubChem BioAssay.
